Drawing on PubChem BioAssay AID2726 (Broad Institute, 2010), this text covers growth inhibition for 32 compounds.

Molecules are shown by their SMILES. Some of the results follow. Values without a mark were called inactive.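 How the source made its calls: active means every replicate shows growth inhibition above 50%; inconclusive means at least half, but not all, replicates pass that cutoff; inactive means fewer than half of replicates pass it.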

This experiment can be described thus: Vibrio harveyi growth inhibition, confirmation, counter-screen for AI-2 quorum sensing project, JMH597 strain, OD600 absorbance (AID 2726). Particulars: 9 h, at 7.5 µM, stronger effect = higher value, lacks LuxN and CqsS sensors. A general note: Counterscreens check selectivity or assay interference.

With `O=C(CCC(=O)c1cccs1)Nc1nc2ccccc2s1`, the growth inhibition is -16.4%. Then `O=C1COc2ccc(S(=O)(=O)Nc3ccc(OC(F)(F)F)cc3)cc2N1`, with 41.4%; and `S=C(NCc1ccc(Cl)cc1)NC1CCCCC1`, with 11.3%; and `O=C(COc1ncnc2ccccc12)NC(=O)NCc1ccccc1`, with 17.5%. The value for `Cc1ccc(Cc2nc(-c3cccc(C)c3)no2)cc1` was 30.5%; that for `Cc1ccsc1C(=O)OCC(=O)c1cc2ccccc2o1` was 32.2%. Then `Cc1ccccc1C(=O)Nc1ccc(N2CCCCCC2)cc1`, with 25.5%. For the compound `CC(=O)c1cccc(OCc2cc(C(=O)NC(C)Cc3cccnc3)no2)c1` (configuration not stated), the growth inhibition is 1.63%. Then `O=C(COC(=O)C1CCCCC1)Nc1ccc([N+](=O)[O-])cc1`, with -6.27%; and `COc1ccc(/C(N)=N/OC(=O)Cc2ccccc2)cc1`, with 15.4%. Then `COc1cccc(NC(=O)NCc2ccc(F)cc2)c1`, with -8.06%; and `O=C(c1cc(-c2cccc(O)c2)on1)N1CCc2ccccc2C1`, with 14.2%. Then `O=C(Cn1cnc2ccccc2c1=O)Nc1cccc(S(=O)(=O)N2CCCCC2)c1`, with 22.5%; and `O=C(Nc1ccc(F)c(Cl)c1)C1CCN(S(=O)(=O)c2cccnc2)CC1`, with -9.31%; and `Cc1cccc(CSc2ccc(-c3cccs3)nn2)c1`, with 18.7%. Regarding `Cc1cc(C(=O)OCC(=O)Nc2ccc(F)c(F)c2)c(C)o1`, the growth inhibition was 2.76%. Then `Cc1ccc(NC(=O)C2CC2c2ccccc2)cc1` (configuration not stated), with -14.1%; and `Cc1cc(CN(C)C(=O)c2cc(COc3ccc(C)c(C)c3)on2)n[nH]1`, with 25.5%.

As to `CCOC(=O)c1nn(-c2cccc(C)c2)cc1C(=O)c1ccccc1`, the growth inhibition was -8.39%. Then `O=C(/C=C/c1ccc2c(c1)OCO2)NCc1ccc(F)cc1`, with 4.99%; and `Cc1ccc(NS(=O)(=O)c2ccc3c(c2)NC(=O)CO3)cc1`, with -1.97%; and `Cc1ccccc1NC(=O)CCOc1ccccc1`, with -12.9%. Turning to `CC(C)(C)c1ccc(OC2=CS(=O)(=O)c3ccccc32)cc1`, the growth inhibition was 31.5%. Then `CC(CNc1ccc([N+](=O)[O-])cc1)NC(=O)c1ccccc1Br` (configuration not stated), with 16.7%; and `O=C(/C=C/c1ccc2c(c1)OCCO2)c1ccc(O)cc1`, with 2.39%. Then `Cc1nn(CC(=O)Nc2ccc(F)cc2)c(=O)c2ccccc12`, with 2.73%.

On to `CN(Cc1cnccn1)C(=O)c1cc(COc2cccc(C(F)(F)F)c2)on1`, for which the growth inhibition was 4.24%. Consider `N/C(=N\OC(=O)CCc1ccccc1)c1cccnc1`, for which the growth inhibition is 3.39%.

With `CCOc1ccc(/C=N/NC(N)=S)cc1`, the growth inhibition was 8.81%.

For the compound `Cc1ccc(Oc2cnn(-c3ccccc3)c(=O)c2Br)cc1`, the growth inhibition is -6.12%.

With `COC(=O)C1CCN(C(=O)c2ccc3oc(Cc4ccc(Cl)cc4)nc3c2)CC1`, the growth inhibition is 26.4%. The value for `COC(=O)c1ccc(SCc2ccccc2)nc1` was 13.9%.
